We go through 29 molecules from PubChem BioAssay (NCI).

Values joined by “and” are separate entries in the source; they are usually repeats but may differ in a detail not shown here. Equal values may be shown once. About 83,000 compounds went through this panel and 20% of them were active in at least one assay; those are over-represented in the sample as a whole.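 Percent growth is the endpoint: 0 to 100 indicates growth inhibition (40 means 60% inhibition), 0 means no net growth, and negative values indicate cell death.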 Active and inactive are the calls of the source.

One assay deals with TK-10 renal. Put plainly: NCI-60 one-dose screen, 48 h (100 = growth as untreated, 0 = no growth, -100 = all killed). Particulars: 2.5 µM. Here is the method:
Growth inhibition of the TK-10 human tumor cell line is measured as a screen for anti-cancer activity. Cells are grown in 96 well plates and exposed to the test compound for 48 hours. Compounds are tested at a single concentration, which is 10^-5 M for most compounds. The reported endpoint is percent growth (GI% or GIPRCNT), where numbers from 0 - 100% represent growth inhibition, and numbers from -100% - 0 represent cell death. For example, a value of 40 represents 60% growth inhibition. A value of 0 means no net growth occurred over the course of the experiment. A value of -40 indicates 40% of cells at the beginning of the experiment died by the end of the experiment. A value of -100 means all cells are dead at the end of the experiment.
NCI-60 Human Tumor Cell Lines Screen was performed using the standard one-dose NCI protocol, which is described in more detail at https://dtp.cancer.gov/discovery_development/nci-60/default.htm.
Compounds with GIPRCNT values below 10 were considered active. Activity score was based on GIPRCNT using the following formula: […]
Score is 0 for GIPRCNT values of 100 or above, 50 for GIPRCNT values of 0, and 100 for GIPRCNT values of -100.
With `Cc1c(N)nc([C@H](CC(N)=O)NC[C@H](N)C(N)=O)nc1C(=O)N[C@H](C(=O)N[C@H](C)[C@@H](O)[C@H](C)C(=O)N[C@H](C(=O)NCCc1nc(-c2nc(C(=O)NCCC[S+](C)C)cs2)cs1)[C@@H](C)O)C(OC1OC(CO)C(O)C(O)C1OC1OC(CO)C(O)C(OC(N)=O)C1O)c1cnc[nH]1` (some centres not stated), the growth was 89.5% (inactive).

The assay is the same for the next values; noted with them: 10 µM.
As for `O=C1c2ccccc2C(=O)C(Cl)C1Cl` (configuration not stated), the growth was -97.4% (active).

Consider `COc1ccc(OC)c(/C=C/[N+](=O)[O-])c1`, for which the growth is -31.9% (active).

Consider `Oc1cc[c]([Hg][Cl])cc1`, for which the growth was 110% (inactive).

`CC1=C2C(=O)[C@H]3[C@@H](CC=C4C[C@@H](O)CC[C@@]43C)[C@@H]2CC[C@]12O[C@@H]1C[C@H](C)CN[C@H]1[C@H]2C`: the growth was 108% (inactive).

Turning to `C[C@]12CC[C@H](O)CC1=CC[C@@H]1[C@@H]2CC[C@]2(C)C(=O)CC[C@@H]12`, the growth is 96.2% (inactive).

For the molecule `C[C@H]1CCC/C=C/[C@@H]2C[C@H](O)C[C@H]2[C@H](O)/C=C/C(=O)O1`, the growth was -31.1% (active).

With `CCC(=O)OC1CCn2c1nc1c2C(=O)C(C)=C(N2CC2)C1=O` (configuration not stated), the growth is -5.86% (active).

Take `CO[C@H](/C(C)=C/C=C/C(C)=C/c1coc(C)n1)[C@H](C)[C@H]1C[C@@H](O)[C@@]2(C)O[C@H]2/C=C/[C@@H](C)[C@@H]2C[C@@H](CC(=O)O2)C[C@H]2O[C@@H]2C(=O)O1`: the growth is 37.2% (inactive).

Consider `CC[C@@]1(O)C[C@H](OC2CC(N(C)C)C(O)C(C)O2)c2c(O)c3c(c(O)c2[C@H]1OC1CC(N(C)C)C(O)C(C)O1)C(=O)c1cccc(O)c1C3=O` (some centres not stated), for which the growth is -24.9% (active).

For the molecule `CN1CCN(c2ccc([N+](=O)[O-])c3no[n+]([O-])c23)CC1`, the growth is -95.4% (active).

Consider `CC[C@](O)(C(=O)O)c1cc2n(c(=O)c1CO)Cc1cc3ccccc3nc1-2`, for which the growth is 6.69% (active).

Turning to `COc1cccc2c1cc([N+](=O)[O-])c1c(C(=O)O)cc3c(c12)OCO3`, the growth is 30.8% (inactive) and 99.6% (inactive).

Take `NCCc1ccc(OCc2ccccc2)c(OCc2ccccc2)c1`: the growth is 107% (inactive).

For the molecule `COC1=C(C)C(=O)C2=C(C1=O)C(CO)N1C(C#N)C3CC4C(C1C2N1CCOC41)N3C` (configuration not stated), the growth is -28.8% (active).

`COC1CC(CC2CCC(C)C(C(C)C(=O)O)O2)OC2(OC(C)(C3CCC(C)(C4OC(C5OC(O)(CO)C(C)CC5C)CC4C)O3)CC2C)C1C` (configuration not stated): the growth is 4.27% (active).

Regarding `Oc1cccc2cccnc12`, the growth is 113% (inactive) and 98.5% (inactive) and 104% (inactive).

`COc1ccccc1/C=C(/C)[N+](=O)[O-]`: the growth is 75.2% (inactive) and 95% (inactive).

As to `CC[C@@]1(O)C[C@H](OC2CC(N(C)C)C(OC3CC(O)C(OC4CCC(=O)C(C)O4)C(C)O3)C(C)O2)c2c(cc3c(c2O)C(=O)c2c(O)ccc(O)c2C3=O)[C@H]1C(=O)OC` (some centres not stated), the growth was 6.04% (active).

With `Cc1cc(N=Nc2ccccc2C)ccc1N`, the growth was 124% (inactive).

Consider `S=C(SSC(=S)N1CCCCC1)N1CCCCC1`, for which the growth is 109% (inactive).

With `CC[n+]1c(-c2ccccc2)c2cc(N)ccc2c2ccc(N)cc21`, the growth is 42% (inactive).

`CCC1(O)CC(OC2CC(N(C)C)C(OC3CC4OC5CC(=O)C(C)OC5OC4C(C)O3)C(C)O2)c2c(cc3c(c2O)C(=O)c2c(O)ccc(O)c2C3=O)C1C(=O)OC` (configuration not stated): the growth was -28.7% (active).

On to `CC1=C(CO)C2=C(C)C3(CC3)[C@@](C)(O)C(=O)C2=C1`, for which the growth was -23.3% (active).

On to `CC[C@@]1(O)C(=O)OCc2c1cc1n(c2=O)Cc2cc3ccccc3nc2-1`, for which the growth is -8.5% (active).

As to `CCOC(=O)C(NC(=O)C(Cc1ccc(N(CCCl)CCCl)cc1)NC(C)=O)C(C)C` (configuration not stated), the growth is 95.5% (inactive).

As for `Cc1ccc(C(=O)OC(C(=O)O)C(OC(=O)c2ccc(C)cc2)C(=O)O)cc1` (configuration not stated) (tested in a mixture with another compound), the growth was 93.2% (inactive).

Consider `CC(=O)O[C@H]1C[C@@H]2OC3C=C(C)CCC3(C)[C@@]1(C)[C@@]21CO1` (some centres not stated), for which the growth is -18.9% (active) and -20.4% (active).

Staying with this assay, now noted: 25 µM.
As to `Cc1c(N)nc([C@H](CC(N)=O)NC[C@H](N)C(N)=O)nc1C(=O)N[C@H](C(=O)N[C@H](C)[C@@H](O)[C@H](C)C(=O)N[C@H](C(=O)NCCc1nc(-c2nc(C(=O)NCCC[S+](C)C)cs2)cs1)[C@@H](C)O)C(OC1OC(CO)C(O)C(O)C1OC1OC(CO)C(O)C(OC(N)=O)C1O)c1cnc[nH]1` (some centres not stated), the growth was 42.4% (inactive) and -73.8% (active).

The assay is the same for the next values; noted with them: 100 µM.
Turning to `COc1cccc2c1cc([N+](=O)[O-])c1c(C(=O)O)cc3c(c12)OCO3`, the growth was -10.4% (active) and -42.6% (active).

With `CC1CCC2(NC1)OC1CC3C4CCC5CC(OC6OC(CO)C(OC7OC(CO)C(O)C(OC8OCC(O)C(O)C8O)C7OC7OC(CO)C(O)C(O)C7O)C(O)C6O)CCC5(C)C4CCC3(C)C1C2C` (configuration not stated), the growth was -97.4% (active) and -87.3% (active).

Consider `S=C(SSC(=S)N1CCCCC1)N1CCCCC1`, for which the growth was -61.8% (active).
